Measurements: PubChem BioAssay AID1259415 (National Center for Advancing Translational Sciences (NCATS), 2018)
Where “and” joins values, the source holds several entries; their conditions need not be identical. Identical values can stand only once. In all, about 410,000 compounds went through this assay and about 18,000 (4.4%) were called active. About 7% were inconclusive and are not listed. The entries come from a sample that favours actives as a whole. A number with no mark means an inactive call. Cut-off read from the data, not from the text of the source: active = activity change below about -60%; inconclusive = no clear call, values can overlap the other calls; inactive = above about -39%.

assay: qHTS Assay for inhibitors of the human cytomegalovirus (HCMV); settings: HFF cells, HCMV-luciferase reporter, 72 h; at 57.5 µM; hits give low values
Summary of the method: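 Compounds were evaluated in HFFs infected with an HCMV luciferase reporter virus (MOI 1 PFU/cell). Luciferase in lysates collected 72 h post infection served as the replication measure.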
% is set by controls: 0 for no effect and ±100 for the full control effect.

SMILES	activity change, negative = inhibition
CCN(c1ccc(Cl)cc1)S(=O)(=O)c1nnc(NC(=O)c2ccco2)s1	39.9%
O=C(Cn1cnc2c(oc3ccccc32)c1=O)Nc1ccc(OC(F)(F)F)cc1	14%
Cc1cc(-c2ccc(S(=O)(=O)N3CCN(c4cccc(C(F)(F)F)c4)CC3)s2)on1	-38.1%
COc1ccc(NC(=O)CCCc2nnc3n(CCC(C)C)c(=O)c4sccc4n23)c(OC)c1	12.6%
COc1cc(-c2nnn(CC(=O)NCc3ccccc3)n2)cc(OC)c1OC	5.2% and 12.4%
COc1ccccc1CNc1nccn(-c2ccc(F)cc2)c1=O	18.6%
Cc1ccc(Oc2c(C(F)(F)F)oc3c(CN4CCCCC4)c(O)ccc3c2=O)cc1	13.5%
Clc1ccc(-c2cc(COc3ccccc3)no2)cc1Cl	0.868%
O=C(c1ccc2c(c1)N(Cc1ccc(Cl)cc1)C(=O)c1ccccc1S2(=O)=O)N1CCCCC1	-15.9%
Cn1c(=O)c2c(SCC(=O)N3CCc4ccccc43)nc(-c3ccc(Cl)cc3)nc2n(C)c1=O	17.9%
Cn1cc([N+](=O)[O-])c(C(=O)Nc2ccc3c(c2)OCCO3)n1	-91% (active)
S=C(NN=Cc1ccccn1)Nc1ccccn1	279%
CN(c1ccccc1)c1ccc([N+](=O)[O-])c2nonc12	-75% (active)
CCOC(=O)C1=NOC(Cn2cc(C(C)=O)c(=O)[nH]c2=O)C1 (stereo not given)	10%
O=C(/C=C\c1ccc2c(c1)OCO2)NC1(C(=O)Nc2ccc3c(c2)OCCO3)CCCCC1	-87.5% (active)
COc1cc(OC)c(OC)cc1/C=C/c1nc2ccccc2c(=O)n1-c1ccc(Br)c(C)c1	3.49%
Cc1onc(-c2c(Cl)cccc2Cl)c1C(=O)c1c[nH]c(C(=O)NC2CC2)c1	16.8%
Cc1cc(=O)oc2cc(OC(C)C(=O)Nc3ccc(N4CCOCC4)cc3)ccc12 (stereo not given)	5.98%
C#CCCCc1nc2ccccc2c(=O)n1N	56.9%
CCOC(=O)c1cnc(-n2nc(C)cc2C)nc1NNc1cc(C)nc(-c2ccccc2)n1	-1.83%
Cc1c(CC(=O)NCC(=O)NCC(=O)O)c(=O)oc2cc3oc4c(c3cc12)CCCC4	-60.9% (active)
Cc1ccccc1-c1csc(C(O)c2cccc(Cl)c2)n1 (stereo not given)	-10.3%
CC(C)OC(=O)c1ccc(COc2ccc3ccc(=O)oc3c2)o1	-15.4%
O=C(NCCC1CCCCN1S(=O)(=O)c1ccc(F)cc1)C(=O)NC1CC1 (stereo not given)	-34%
CC(=O)CC[C@@H](C)O[C@@H]1OC(C)[C@H](O)CC1O (stereo not given in full)	-66.6% (active)
Cc1nn2c(=O)cc(COC(=O)CNC(=O)c3ccc(F)cc3)nc2s1	-0.933%
Oc1c(CN2CCN(c3ccc(F)cc3)CC2)cc(Cl)c2cccnc12	-102% (active)
Cc1ccc(-c2nc(Cn3c(=O)cc(-c4ccccc4)c4c(C)nn(C)c43)c(C)o2)cc1	-9.59%

SMILES	activity change, negative = inhibition
O=S1(=O)c2c(cccc2N2CCCC2)O[C@H](COCc2ccccc2)CN1C1CC1	-34%
CCn1c(CN2C(=O)CSc3ccccc32)n[nH]c1=S	-8.44%
Cc1ccc(NC(=O)CCCNC(=O)c2ccc(Cl)cc2)cc1S(=O)(=O)N1CCCCC1	-15.5%
COc1ccc(-n2ccnc(NCCc3ccc(Cl)cc3)c2=O)cc1OC	-27.6%
CN(CC(=O)Nc1ccccc1C(F)(F)F)C(=O)Cc1ccccc1F	-12.2%
O=C(CCCN1C(=O)/C(=C/c2cccs2)SC1=S)Nc1ccc(O)cc1	-92.8% (active)
O=C(Nc1ccc2c(c1)OCCO2)C1c2ccccc2OCC(=O)N1Cc1ccccn1 (stereo not given)	3.21%
O=C1CCC(=O)N1CCC(=O)N(C(=O)NC1CCCCC1)C1CCCCC1	14.3%
CC(=O)NC(c1ccccc1)c1nc(-c2cccc(C(C)C)c2)cs1 (stereo not given)	-66.8% (active)
CCOC(=O)c1oc2c(CN3CCN(C)CC3)c(O)ccc2c(=O)c1-c1ccc(Br)cc1	-37.4%
Cc1cc(=O)n2[nH]c(-c3sccc3-n3c(C)ccc3C)cc2n1	-64.1% (active)
COc1ccc(-c2noc(CCC(=O)N3CCN(c4cccc(C)c4)CC3)n2)cc1	1.95%
CCOC(=O)c1c(NC(=O)Cc2coc3ccc(CC)cc23)sc2c1CCC2	1.55%
CCOC(=O)c1[nH]c2c(c1-c1ccccc1)C(=O)CC(c1ccc(Cl)cc1)C2 (stereo not given)	-60.6% (active)
Cc1cc([N+](=O)[O-])ccc1NC1CCCC1	-71.6% (active)
COc1ccc(NC(=O)c2ccc3nc(CCc4ccccc4)oc3c2)c(OC)c1	15.1%
Cc1ccc(CSc2nc3cccnc3n2Cc2ccc(C(=O)NC3CC3)cc2)cc1	112%
CCc1ccc(NC(=O)c2cc(S(=O)(=O)N3CCCC(C)C3)cn2C)cc1 (stereo not given)	-13.1%
Cc1cc(OCC(=O)NCC2(N(C)C)CCCCC2)cc(C)c1Cl	-11.2%
Cc1ccc(Cl)cc1N1CCN(C(=O)CN2C(=O)COc3ccc(S(=O)(=O)N4CCOCC4)cc32)CC1	6.7%
CC1CCN(S(=O)(=O)c2ccc3c(c2)N(CC(=O)NCCc2ccccc2)C(=O)CO3)CC1	-11.1%
COC(=O)c1c(NC(=O)CSc2nncs2)sc2c1CCCCC2	-61.6% (active)
O[C@H]1C[C@H](c2ccc(Cl)cc2)N(Cc2cccs2)C[C@@H]1n1cc(C2CC2)nn1	15%
COCCn1c(CN2CCC(Cc3ccccc3)CC2)nc2c1c(=O)n(C)c(=O)n2C	-64.7% (active)
Cc1sc2ncn(CC(=O)N3CCN(c4ccc(F)cc4)CC3)c(=O)c2c1S(=O)(=O)N1CCN(c2ncccn2)CC1	-4.66%
COc1ccc(OC)c(NC(=O)CSc2nc3ccccc3nc2N2CCCCC2)c1	19.8%
CC12CCC3C(CCC4CC(=O)CCC43C)C1CC(=NO)C2=O (stereo not given)	16.3%
